These results are taken from PubChem BioAssay (NCATS).

The nature of experiment [1]: qHTS of pediatric cancer cell lines to identify multiple opportunities for drug repurposing: Primary screen for BT-37 cells (AID 1347094). Note: potency is the fitted concentration of half-maximal effect. In short, it runs like this: (§1)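 Primary screen of approved and investigational compounds on cells in growth media at 37 degrees C, 5% CO2. MIPE set at 11-point and NPC set at 8-point dilutions; viability scored by ATP-based luminescence at 48 hours.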

Experiment [2] is described as follows: qHTS of pediatric cancer cell lines to identify multiple opportunities for drug repurposing: Primary screen for NB-EBc1 cells (AID 1347095). Note: potency is the fitted concentration of half-maximal effect. In outline: as §1
Experiment [3] is described as follows: qHTS of pediatric cancer cell lines to identify multiple opportunities for drug repurposing: Primary screen for U-2 OS cells (AID 1347096). Note: nearly all actives have a fitted effect of over 50% in size. In outline:
(§2)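 Cells (500-1,000/well) rested 5 h, then received compounds for 48 h; metabolically active cells were measured by CellTiter-Glo luminescence. Final concentrations spanned up to 46 µM (MIPE, 11-point) or 0.59 nM-46 µM (NPC, 8-point) in primary screens, 11-point in follow-ups.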

A short description of experiment [4]: qHTS of pediatric cancer cell lines to identify multiple opportunities for drug repurposing: Primary screen for Saos-2 cells (AID 1347097). Note: nearly all actives have a fitted effect of over 40% in size. Note: potency is the fitted concentration of half-maximal effect. In outline: as §1
A short description of experiment [5]: qHTS of pediatric cancer cell lines to identify multiple opportunities for drug repurposing: Primary screen for NB1643 cells (AID 1347099). Note: nearly all actives have a fitted effect of over 50% in size. Note: potency is the fitted concentration of half-maximal effect. In short, it runs like this: as §1
The nature of experiment [6]: qHTS of pediatric cancer cell lines to identify multiple opportunities for drug repurposing: Primary screen for Rh18 cells (AID 1347102). Note: nearly all actives have a fitted effect of over 65% in size. Note: potency is the fitted concentration of half-maximal effect. In short, it runs like this: as §2
Experiment [7] in a line: qHTS of pediatric cancer cell lines to identify multiple opportunities for drug repurposing: Primary screen for OHS-50 cells (AID 1347103). Note: nearly all actives have a fitted effect of over 40% in size. Note: potency is the fitted concentration of half-maximal effect. In short, it runs like this: as §2
Experiment [8] in a line: qHTS of pediatric cancer cell lines to identify multiple opportunities for drug repurposing: Primary screen for Rh41 cells (AID 1347108). Note: nearly all actives have a fitted effect of over 70% in size. Note: potency is the fitted concentration of half-maximal effect. In outline: as §1
Experiment [9] is described as follows: qHTS of pediatric cancer cell lines to identify multiple opportunities for drug repurposing: Primary screen for LAN-5 cells (AID 1347100). Note: potency is the fitted concentration of half-maximal effect. In short, it runs like this:
as §2

Experiment [10] is described as follows: qHTS of pediatric cancer cell lines to identify multiple opportunities for drug repurposing: Primary screen for BT-12 cells (AID 1347101). Note: nearly all actives have a fitted effect of over 25% in size. Note: potency is the fitted concentration of half-maximal effect. In short, it runs like this: as §2
Experiment [11] is described as follows: qHTS of pediatric cancer cell lines to identify multiple opportunities for drug repurposing: Primary screen for MG 63 (6-TG R) cells (AID 1347105). Note: nearly all actives have a fitted effect of over 50% in size. Note: potency is the fitted concentration of half-maximal effect. In short, it runs like this:
as §1

A short description of experiment [12]: qHTS of pediatric cancer cell lines to identify multiple opportunities for drug repurposing: Primary screen for control Hh wild type fibroblast cells (AID 1347106).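 Note: series mostly up to about 46 µM; a drop in luminescence marks cytotoxicity and a rise apparent proliferation; nearly all actives have a fitted effect of over 55% in size.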 In outline:
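Cells (500-1,000/well) in growth media were settled 5 h at 37 degrees C, then given compounds for 48 h. Viability was read as CellTiter-Glo luminescence. Primary runs used MIPE at 11 points (0.78 nM-46 µM) and NPC at 8 points (0.59 nM-46 µM); follow-ups used 11 points.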

The nature of experiment [13]: qHTS of pediatric cancer cell lines to identify multiple opportunities for drug repurposing: Primary screen for Rh30 cells (AID 1347107). Note: nearly all actives have a fitted effect of over 75% in size. Note: potency is the fitted concentration of half-maximal effect. In short, it runs like this: as §2
A short description of experiment [14]: qHTS of pediatric cancer cell lines to identify multiple opportunities for drug repurposing: Confirmatory screen for NB1643 cells (AID 1347109). Note: nearly all actives have a fitted effect of over 45% in size. In short, it runs like this:
as §2

Experiment [15] in a line: qHTS of pediatric cancer cell lines to identify multiple opportunities for drug repurposing: Confirmatory screen for SK-N-MC cells (AID 1347111).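 Note: cells exposed to compound for 48 h before the readout; nearly all actives have a fitted effect of over 70% in size.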 Note: potency is the fitted concentration of half-maximal effect. In outline:
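Seed 500-1,000 cells/well; rest 5 h at 37 degrees C. Pin-transfer compounds, 11-point titration. Incubate 48 h. Add CellTiter-Glo, 15 min RT, read luminescence.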

Experiment [16] is described as follows: qHTS of pediatric cancer cell lines to identify multiple opportunities for drug repurposing: Confirmatory screen for BT-12 cells (AID 1347112). Note: nearly all actives have a fitted effect of over 55% in size. In short, it runs like this: as §2
A short description of experiment [17]: qHTS of pediatric cancer cell lines to identify multiple opportunities for drug repurposing: Primary screen for RD cells (AID 1347104). Note: nearly all actives have a fitted effect of over 55% in size. Note: potency is the fitted concentration of half-maximal effect. In short, it runs like this:
as §1

Experiment [18] in a line: qHTS of pediatric cancer cell lines to identify multiple opportunities for drug repurposing: Primary screen for SK-N-SH cells (AID 1347098). Note: nearly all actives have a fitted effect of over 65% in size. Note: potency is the fitted concentration of half-maximal effect. In short, it runs like this:
as §2

A short description of experiment [19]: qHTS of pediatric cancer cell lines to identify multiple opportunities for drug repurposing: Confirmatory screen for A673 cells (AID 1347110).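 Note: cells exposed to compound for 48 h before the viability read; nearly all actives have a fitted effect of over 65% in size.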 In outline: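 qHTS titration format: primary MIPE 0.78 nM-46 µM (11 pts), NPC 0.59 nM-46 µM; confirmation 11 pts. 48 h, CTG luminescence.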
Experiment [20] can be described thus: qHTS of pediatric cancer cell lines to identify multiple opportunities for drug repurposing: Confirmatory screen for LAN-5 cells (AID 1347113). Note: nearly all actives have a fitted effect of over 65% in size. In outline:
as §2

Each structure is given as a SMILES string. Records with an inconclusive call do not appear. Activity calls are given as the source filed them. Calls come from the whole dose curve; as a rule, active = well fitted curve in the direction sought with a large enough effect; inconclusive = small, poorly fitted or top-dose-only effect, or another doubt; inactive = no such curve, though single readings can be large; an effect the other way counts as inactive or inconclusive.

For `Nc1nc(F)nc2c1ncn2[C@@H]1O[C@H](COP(=O)(O)O)[C@@H](O)[C@H]1O`, the Potency in [1] is 15.3 µM (active); in experiment [2], 0.935 µM (active); in [4], 0.743 µM (active); in experiment [5], 16.6 µM (active); in [7] it was 0.485 µM (active). In addition, the Potency result in experiment [3], in experiment [6] and in [8] was “inactive” throughout.
Take `CCCCCCCCCCCC1=C(O)C(=O)C=C(O)C1=O`: the Potency in [1] is 0.0243 µM (active); in experiment [2], 0.469 µM (active); in experiment [4], 0.0372 µM (active); in experiment [9], 0.0166 µM (active); in experiment [10] it was 0.0432 µM (active); in experiment [7], 0.0193 µM (active). In addition, the Potency in experiment [11] was 2.96 µM (active); in [8] it was 4.69 µM (active); in experiment [15], 16.5 µM (active). Also, the Potency entry in experiment [3], in experiment [6], in [12], in experiment [13], in experiment [14] and in experiment [16] was “inactive” each time.
As for `OC[C@@H](O)[C@H](O)[C@H](O)[C@@H](O)CO`, the Potency result in experiment [1], in experiment [2], in experiment [3], in experiment [4], in [10] and in experiment [6] was “inactive” in each case. Besides, the Potency result in experiment [7], in [17], in experiment [12], in experiment [13] and in experiment [8] was “inactive” each time.
In the case of `O=C(O)c1ccccc1C(=O)Nc1ccc(-c2ccccc2)cc1`, the Potency entry in [1], in experiment [2], in experiment [3], in experiment [4], in [10] and in experiment [6] was “inactive” throughout. The Potency entry in experiment [7], in experiment [17], in [11], in experiment [12], in [13] and in experiment [8] was “inactive” in each case.
As to `CS(=O)(=O)N(Cc1ccco1)CC(O)Cn1c2ccccc2c2ccccc21` (centres undefined), the Potency entry in [1], in [2], in experiment [3], in [18], in experiment [9] and in [6] was “inactive” throughout. In [12], the Potency entry was “inactive”.
On to `CC(C)NCC(O)COc1cccc2[nH]ccc12` (centres undefined), for which the Potency entry in [1], in experiment [2], in experiment [3], in experiment [18], in [5] and in experiment [9] was “inactive” each time. For the same compound, the Potency result in [10], in experiment [6], in experiment [7], in [17], in [11] and in experiment [12] was “inactive” in each case. Also, in experiment [13], the Potency result was “inactive”.
Consider `O=C(Nc1ccccc1-c1cn2c(CN3CCNCC3)csc2n1)c1cnc2ccccc2n1`, for which the Potency in experiment [1] was 27.3 µM (active); in experiment [5], 13.2 µM (active); in experiment [9] it was 20.9 µM (active); in experiment [6] it was 8.33 µM (active); in experiment [7], 27.3 µM (active); in experiment [17], 33.2 µM (active). The Potency is 23.5 µM (active) in experiment [11], 23.5 µM (active) in experiment [13] and 20.9 µM (active) in [8]. Further, the Potency entry in [2] and in experiment [3] was “inactive” throughout.
As for `O=C(O)c1cc(O)c2c(c1)C(=O)c1cccc(O)c1C2=O`, the Potency entry in experiment [1], in experiment [3], in experiment [18], in [9], in experiment [10] and in experiment [6] was “inactive” in each case. For the same compound, the Potency result in [7], in [17] and in [12] was “inactive” in each case. Also, in experiment [2], the Potency is 38.2 µM (active).
`O=C(O)c1ccc(-c2c[nH]c3ncc(-c4ccccc4)cc23)cc1C1CCCC1`: the Potency result in experiment [1], in [2], in experiment [3], in experiment [4], in experiment [10] and in experiment [6] was “inactive” in each case. Also, the Potency result in experiment [12], in experiment [13], in [8], in experiment [14], in [19] and in [16] was “inactive” throughout. For the same compound, the Potency entry in [20] was “inactive”. Besides, the Potency in [15] is 9.27 µM (active).
`c1cc(-c2sc(-c3ccncc3)c(-c3ccncc3)c2-c2ccncc2)ccn1`: the Potency result in experiment [1], in experiment [2], in [3], in [9], in [10] and in experiment [6] was “inactive” throughout. The Potency entry in [7], in experiment [11], in experiment [12] and in experiment [13] was “inactive” each time.
Turning to `CC1(C)CCC[C@@]2(C)[C@@H]1CC[C@@]1(C)OC(=O)C[C@H]21`, the Potency result in experiment [1], in experiment [2], in [3], in experiment [18], in experiment [5] and in experiment [9] was “inactive” each time. The Potency entry in experiment [10], in [6], in [17], in [11], in [12] and in [13] was “inactive” each time. In addition, the Potency entry in [8], in experiment [14], in [19], in experiment [16] and in experiment [20] was “inactive” each time. The Potency in experiment [15] was 26.1 µM (active).
`CC(C)(C(=O)NCC(F)(F)C(F)(F)F)C(=O)N[C@@H]1C(=O)Nc2ccccc2-c2ccccc21`: the Potency is 0.769 µM (active) in experiment [1]; 4.69 µM (active) in [2]; 0.662 µM (active) in experiment [9]; 1.09 µM (active) in experiment [10]; 1.53 µM (active) in experiment [7]. Besides, the Potency entry in experiment [3], in [6], in experiment [11], in [12], in experiment [14] and in [19] was “inactive” in each case. Besides, the Potency result in experiment [16] and in experiment [20] was “inactive” throughout.
On to `CC(=O)O[C@]1(C(C)=O)CC[C@@H]2[C@@H]3C[C@H](C)C4=CC(=O)CC[C@]4(C)[C@H]3CC[C@@]21C`, for which the Potency entry in experiment [1], in experiment [2], in experiment [3], in [12] and in experiment [20] was “inactive” in each case. The Potency was 24.1 µM (active) in [18], 20.9 µM (active) in [5], 24.3 µM (active) in experiment [10] and 24.3 µM (active) in experiment [7].
As to `Nc1ncnc2c1ncn2[C@@H]1O[C@@H](CO)[C@H](O)[C@H]1O`, the Potency result in [1], in experiment [2], in experiment [3], in experiment [18], in experiment [5] and in experiment [10] was “inactive” throughout. For the same compound, the Potency result in experiment [6], in experiment [7], in experiment [17], in experiment [12], in experiment [13] and in [8] was “inactive” each time. The Potency entry in experiment [19], in experiment [15], in experiment [16] and in experiment [20] was “inactive” in each case.
Regarding `Cc1cnc(C(=O)O)c[n+]1[O-]`, the Potency result in experiment [1], in experiment [2], in [3], in experiment [4], in [9] and in [10] was “inactive” in each case. The Potency entry in [6], in [7], in [17], in experiment [11], in [12] and in experiment [13] was “inactive” in each case.
